# Test results taken from paper PMC5540273 (PLoS ONE, 2017).
# Assays:
# Settings in all cases: concentration: 1 μM, replicates: in singlicate; n = 1
# CDK3 = system: CDK3
# CDK4-cyclinD1 = system: CDK4-cyclinD1
# CDK4-cyclinD3 = system: CDK4-cyclinD3
# CDK4 = system: CDK4
# CDK5 = system: CDK5
# CDK7 = system: CDK7
# CDK8 = system: CDK8
# CDK9 = system: CDK9
# CDKL1 = system: CDKL1
# CDKL2 = system: CDKL2
# CDKL3 = system: CDKL3
# CDKL5 = system: CDKL5
# CHEK1 = system: CHEK1
# CHEK2 = system: CHEK2
# CIT = system: CIT
# CLK1 = system: CLK1
# CLK2 = system: CLK2
# CLK3 = system: CLK3
# CLK4 = system: CLK4
# CSF1R-autoinhibited = system: CSF1R-autoinhibited
# 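Further: KINOMEscan kinase panel screen.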
SMILES,%Inh (CDK3),%Inh (CDK4-cyclinD1),%Inh (CDK4-cyclinD3),%Inh (CDK4),%Inh (CDK5),%Inh (CDK7),%Inh (CDK8),%Inh (CDK9),%Inh (CDKL1),%Inh (CDKL2),%Inh (CDKL3),%Inh (CDKL5),%Inh (CHEK1),%Inh (CHEK2),%Inh (CIT),%Inh (CLK1),%Inh (CLK2),%Inh (CLK3),%Inh (CLK4),%Inh (CSF1R-autoinhibited)
CCCC(=O)Nc1n[nH]c2ncc(-c3cccc4ccccc34)cc12 [SB-642057],51%,0%,37%,0%,0%,0%,7%,0%,10%,0%,0%,3%,0%,0%,1%,30%,0%,0%,8%,0%
CCS(=O)(=O)c1ccc(OC)c(Nc2ncc(-c3ccc(F)cc3)o2)c1.Cl [GW591947],0%,0%,0%,14%,0%,0%,19%,0%,14%,29%,59%,0%,0%,0%,21%,25%,40%,79%,23%,0%
O=c1cc(N2CCOCC2)nc2n(Cc3ccc(F)c(Cl)c3)ccn12 [GSK2297099],6%,0%,20%,0%,0%,0%,10%,7%,10%,8%,0%,10%,4%,0%,4%,63%,45%,26%,45%,0%
CCc1nc(-c2cccc(C)c2)c(-c2ccncc2)s1,8%,6%,0%,0%,3%,0%,0%,7%,33%,4%,7%,0%,0%,16%,72%,13%,6%,0%,0%,0%
COc1cc2ncn(-c3cc(OCc4ccncc4Br)c(C(N)=O)s3)c2cc1OC [GW854278],5%,13%,0%,0%,0%,0%,15%,0%,14%,0%,0%,0%,0%,10%,3%,10%,38%,0%,0%,0%
Cc1cccc(-c2nc(Nc3ccc4c(cnn4C)c3)c3ccccc3n2)n1 [GW876731],0%,0%,0%,1%,0%,11%,0%,0%,0%,23%,12%,0%,0%,0%,12%,0%,10%,0%,0%,0%
Cc1cccc(-c2cc(-c3c[nH]nc3-c3ccccn3)ccn2)c1 [GW679395],9%,0%,0%,0%,0%,0%,4%,0%,0%,14%,0%,0%,0%,0%,45%,18%,2%,0%,6%,0%
O=C1NC(=O)C(c2ccccc2)=C1Nc1cccc(O)c1 [SB-390534],6%,0%,0%,0%,0%,0%,0%,0%,1%,11%,0%,0%,0%,16%,0%,40%,21%,19%,10%,0%
COc1cc2nccc(Nc3cccc(Oc4ccccc4)c3)c2cc1OC.Cl [GW284543],0%,1%,0%,30%,0%,0%,37%,0%,9%,7%,0%,0%,0%,0%,0%,21%,0%,0%,0%,32%
CN(C)c1cc(-c2ccc3c(N)n[nH]c3c2)nc(N)n1 [GSK2219329],0%,0%,0%,0%,0%,0%,0%,0%,7%,11%,0%,0%,0%,0%,23%,45%,12%,0%,51%,0%
Nc1nccc2scc(-c3ccc4c(c3)CCN4C(=O)Cc3ccccc3)c12 [GSK2576924],9%,0%,0%,13%,0%,7%,70%,0%,7%,17%,0%,0%,0%,0%,46%,34%,19%,0%,25%,0%
OCCCNc1nccc(-c2c(-c3cccc(C(F)(F)F)c3)nn3cc(C(F)(F)F)ccc23)n1 [GW630813],1%,0%,0%,29%,0%,0%,15%,0%,0%,7%,0%,11%,0%,1%,0%,9%,0%,0%,16%,32%
COc1ccc(Nc2nccc(N3CCC(NS(=O)(=O)c4ccc(NC(C)=O)cc4)C3)n2)cc1 (centres unmarked) [GSK1379729],20%,8%,0%,13%,12%,0%,35%,0%,0%,14%,4%,0%,14%,0%,22%,25%,0%,0%,27%,0%
CCS(=O)c1ccc(-c2coc3ccc(-c4nnc(C)o4)cc23)cc1 (centres unmarked),0%,25%,0%,32%,12%,20%,5%,0%,0%,0%,0%,0%,0%,0%,2%,0%,0%,0%,5%,8%
COc1cc(Nc2nccc(N3CCC(NC(=O)C4COc5ccccc5O4)C3)n2)cc(OC)c1OC (centres unmarked) [GSK1379761],0%,52%,0%,70%,0%,57%,57%,0%,11%,11%,0%,0%,0%,29%,33%,3%,0%,0%,0%,58%
Cc1nc(N(C)[C@H]2CN(C(=O)CC#N)CC[C@H]2C)c2cc[nH]c2n1,2%,0%,23%,0%,16%,11%,0%,0%,0%,0%,0%,6%,48%,0%,0%,13%,15%,0%,0%,0%
Nc1nc(-c2ccccc2F)c(-c2ccnc3ccccc23)s1 [GW560459],0%,11%,0%,32%,0%,0%,39%,0%,0%,26%,0%,0%,0%,14%,30%,12%,0%,8%,7%,24%
CCn1c(-c2ccoc2)nc2cnccc21 [SB-733887],23%,5%,29%,0%,0%,60%,33%,0%,0%,16%,0%,0%,17%,24%,19%,26%,0%,0%,3%,15%
COC(=O)c1c(-c2ccccc2)c2cc(Br)ccc2c(=O)n1Cc1ccc(S(C)(=O)=O)cc1,0%,0%,5%,0%,15%,29%,0%,3%,0%,0%,22%,26%,0%,23%,23%,0%,14%,0%,13%,7%
COc1ccc(-c2coc3ccc(-c4nnc(SCc5cccc(C#N)c5)o4)cc23)cc1,0%,0%,0%,0%,18%,9%,0%,0%,5%,0%,0%,9%,0%,0%,5%,47%,10%,0%,57%,0%
COc1cc2ncn(-c3cc(OCCCc4ccccc4)c(C(N)=O)s3)c2cc1OC [GSK205189],1%,0%,0%,0%,0%,0%,4%,0%,5%,7%,0%,2%,0%,0%,10%,19%,0%,0%,9%,0%
COc1cc(Nc2ccnc3ccc(C(F)(F)F)cc23)cc(OC)c1OC [GW577382],16%,39%,0%,10%,0%,1%,47%,0%,6%,21%,8%,0%,0%,0%,11%,25%,0%,0%,14%,14%

SMILES,%Inh (CDK3),%Inh (CDK4-cyclinD1),%Inh (CDK4-cyclinD3),%Inh (CDK4),%Inh (CDK5),%Inh (CDK7),%Inh (CDK8),%Inh (CDK9),%Inh (CDKL1),%Inh (CDKL2),%Inh (CDKL3),%Inh (CDKL5),%Inh (CHEK1),%Inh (CHEK2),%Inh (CIT),%Inh (CLK1),%Inh (CLK2),%Inh (CLK3),%Inh (CLK4),%Inh (CSF1R-autoinhibited)
COc1ccc(-c2cc3c(C)nc(N)nc3n([C@H]3CC[C@H](O)CC3)c2=O)cn1,8%,0%,0%,0%,0%,7%,0%,0%,0%,0%,0%,0%,0%,13%,0%,0%,0%,0%,0%,6%
Nc1n[nH]c2ncc(-c3ccccc3)cc12 [SB-517081],26%,0%,5%,23%,0%,0%,0%,0%,8%,34%,0%,0%,12%,0%,29%,21%,0%,0%,66%,0%
CCC(=O)c1c(-c2ccccc2)c2cc(Cl)ccc2c(=O)n1Cc1cc(C(=O)NC2CC2)n(C)n1,0%,3%,0%,0%,0%,12%,14%,11%,0%,3%,0%,6%,0%,6%,7%,0%,0%,0%,0%,0%
Cl.NS(=O)(=O)c1cccc(Nc2cc(-c3ccc(F)cc3)n[nH]2)c1 [GW824645],29%,0%,0%,0%,0%,1%,0%,5%,3%,0%,1%,0%,0%,0%,2%,0%,0%,0%,0%,0%
COc1cc(OC)cc(-c2cc3cnc(N)nc3nc2NC(=O)NC(C)(C)C)c1,14%,0%,8%,0%,0%,31%,0%,0%,0%,0%,2%,0%,0%,10%,0%,30%,0%,0%,7%,0%
FC(F)(F)c1ccc(-c2ncn(CCCN3CCOCC3)c2-c2ccncc2)cc1 [SB-217780],0%,0%,1%,9%,0%,9%,12%,0%,13%,0%,0%,16%,0%,33%,0%,12%,0%,0%,0%,0%
CCC(=O)c1c(-c2ccccc2)c2cc(Cl)ccc2c(=O)n1Cc1cc(S(C)(=O)=O)n(CC(N)=O)n1,0%,0%,0%,0%,0%,2%,0%,0%,23%,0%,16%,0%,0%,0%,11%,0%,7%,0%,63%,0%
CCCNC(=O)Nc1ccc(Oc2ncnc3ccn(C)c23)cc1,0%,0%,0%,20%,19%,0%,0%,0%,0%,4%,18%,7%,0%,0%,1%,0%,0%,0%,4%,7%
COC(=O)c1c(-c2ccccc2)c2cc(C)ccc2c(=O)n1Cc1ccccc1,0%,0%,0%,0%,0%,0%,5%,0%,4%,0%,0%,0%,0%,0%,0%,0%,0%,0%,0%,0%
Nc1ncnc2c1ncn2-c1cccc2ccccc12 [SKF-97184],0%,0%,0%,13%,0%,22%,38%,1%,33%,0%,26%,3%,0%,17%,35%,0%,3%,6%,0%,33%
CCC(=O)c1c(-c2ccccc2)c2cc(Cl)ccc2c(=O)n1Cc1cc(S(C)(=O)=O)n(CC(F)F)n1,0%,0%,0%,0%,0%,0%,0%,2%,0%,0%,2%,8%,13%,0%,0%,8%,0%,0%,0%,0%
COc1cc2ncn(-c3cc(OCc4ccncc4)c(C(N)=O)s3)c2cc1OC [GSK336313],10%,0%,18%,0%,0%,2%,0%,0%,5%,15%,0%,2%,0%,0%,10%,42%,5%,0%,0%,0%
COc1cc2nccc(Nc3ccc(OCc4ccc(NC(C)=O)cc4)cc3)c2cc1OC.Cl [GW440135],4%,37%,0%,34%,0%,0%,36%,0%,1%,0%,20%,0%,0%,0%,0%,8%,0%,10%,0%,25%
CCn1c(-c2nonc2N)nc2ccccc21 [SB-693162/GW549034],48%,0%,46%,13%,12%,20%,0%,0%,8%,0%,3%,25%,0%,0%,31%,0%,0%,0%,0%,8%
Nc1nc(N)c2nc(-c3ccccc3)[nH]c2n1 [SKF-12778],1%,20%,0%,0%,5%,7%,23%,0%,0%,2%,2%,4%,0%,0%,17%,36%,11%,13%,32%,0%
Cc1ccc(Oc2ccc(Nc3ncnc4cc[nH]c34)cc2C)cn1,0%,4%,0%,29%,9%,40%,0%,10%,1%,0%,3%,3%,6%,22%,57%,0%,0%,0%,24%,0%
O=C(NCc1cccs1)c1cc(C(=O)c2c(Cl)cccc2Cl)c[nH]1 [GW823670],15%,0%,0%,0%,0%,0%,16%,0%,8%,0%,21%,0%,22%,0%,16%,0%,22%,0%,0%,0%
Fc1cccc(CSc2nnc(-c3ccc4c(c3)CCO4)o2)c1,0%,0%,17%,0%,4%,0%,0%,0%,3%,4%,0%,16%,0%,3%,0%,73%,20%,0%,78%,5%
Cc1ccccc1COc1cc(-n2cnc3cc(Cl)ccc32)sc1C(N)=O [GW813349],0%,25%,3%,0%,0%,0%,14%,0%,34%,13%,23%,2%,0%,0%,21%,18%,3%,0%,6%,0%
Nc1n[nH]c2nnc(-c3ccccc3)c(-c3ccccc3)c12 [GW554060],17%,2%,0%,22%,0%,0%,14%,0%,0%,0%,0%,0%,24%,0%,26%,23%,65%,0%,12%,34%
C[C@@H]1CC[C@H](C(=O)NC2CCCCC2)CN1c1cc(-c2ccc3c(N)n[nH]c3c2)nc(N)n1 [GSK2291363],18%,0%,0%,14%,15%,0%,37%,0%,0%,26%,0%,4%,0%,22%,24%,40%,26%,16%,35%,31%
